{"source": "PubChem BioAssay (NCATS)", "note": "A number with no mark means an inactive call. Results filed as inconclusive are left out. Activity calls are given as the source filed them. Calls follow the shape of the dose curve; as a rule, active = well fitted curve in the direction sought with a large enough effect; inconclusive = small, poorly fitted or top-dose-only effect, or another doubt; inactive = no such curve, though single readings can be large; an effect the other way counts as inactive or inconclusive.", "data": [{"assay": "qHTS to identify inhibitors of the type 1 interferon - major histocompatibility complex class I in skeletal muscle: primary screen against the NCATS Pharmaceutical Collection (AID 1347407); also: % is scaled to controls: 0 for no effect and ±100 for the full control effect", "settings": "human skeletal muscle cells, IFN-b-induced MHC-I HiBiT luminescence, 24 h; series mostly up to 45.9 µM; activity change, negative = inhibition: at the top concentration", "summary_of_the_method": "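Immortalized human myoblasts (C25cl48) with HiBiT knocked into endogenous HLA-B*08:01 were stimulated with 4.0 ng/ml IFN-beta and treated with compounds ([…] top 46 uM) for 24 hrs at 37 C. HiBiT lytic luminescence read.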", "units": {"activity change, negative = inhibition": "%"}, "values": [{"smiles": "NCC1(CC(=O)O)CCCCC1", "activity change, negative = inhibition": 2.28}, {"smiles": "CC(CCc1ccccc1)NC(C)C(O)c1ccc(O)cc1", "note": "(stereo not given)", "activity change, negative = inhibition": -18.8}, {"smiles": "Cc1cccc(C)c1NC1=NCCCS1", "activity change, negative = inhibition": 10.6}, {"smiles": "CN(C)[C@@H]1C(=O)C(C(N)=O)=C(O)[C@@]2(O)C(=O)C3=C(O)c4c(O)cccc4[C@@](C)(O)[C@H]3C[C@@H]12", "activity change, negative = inhibition": -23.3}, {"smiles": "CC(=O)Nc1cc([As](=O)(O)O)ccc1O", "activity change, negative = inhibition": 12.2}, {"smiles": "COc1ccc(C(CN(C)C)C2(O)CCCCC2)cc1", "note": "(stereo not given)", "activity change, negative = inhibition": 2.5}, {"smiles": "CC(=O)[C@H]1CC[C@H]2[C@@H]3CC[C@H]4C[C@H](O)CC[C@]4(C)[C@H]3C(=O)C[C@]12C", "activity change, negative = inhibition": -8.21}, {"smiles": "CN1C[C@H](CNC(=O)OCc2ccccc2)C[C@@H]2c3cccc4c3c(cn4C)C[C@H]21", "activity change, negative = inhibition": -11.9}, {"smiles": "NN=C(N)N", "activity change, negative = inhibition": -9.28}, {"smiles": "Cc1ncc(CNC(=O)N(CCCl)N=O)c(N)n1", "activity change, negative = inhibition": 0.005}, {"smiles": "CC(C)=CCOc1c2occc2cc2ccc(=O)oc12", "activity change, negative = inhibition": -13}, {"smiles": "CNCC(O)c1ccc(O)cc1", "note": "(stereo not given)", "activity change, negative = inhibition": -1.45}]}, {"assay": "qHTS for inhibitors of adenylyl cyclases using a fission yeast platform: a pilot screen against the NCATS LOPAC library (AID 1347410);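 also: plate controls were DMSO vehicle for no effect and DPI positive control for full effect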", "settings": "S. pombe CHP2027, fbp1-GFP fluorescence, 18 h; series mostly up to 57.5 µM; activity, positive = inhibition (GFP gain): at the top concentration", "summary_of_the_method": "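S. pombe CHP2027 (AC9-GNAS-PDE4D2) carrying PKA-repressed fbp1-GFP, incubated 18 h at 30C in EMM with LOPAC compounds at up to 57 uM. GFP gain-of-signal read by laser scanning cytometry; DMSO negative control.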", "values": [{"smiles": "c1ccc(C2CC2)c(OCC2=NCCN2)c1", "activity, positive = inhibition (GFP gain)": "-0.438%"}, {"smiles": "C[C@@H]1O[C@@H](O[C@H]2C[C@@H](O)[C@]3(CO)[C@H]4[C@H](O)C[C@]5(C)[C@@H](C6=CC(=O)OC6)CC[C@]5(O)[C@@H]4CC[C@]3(O)C2)[C@H](O)[C@H](O)[C@H]1O", "activity, positive = inhibition (GFP gain)": "-0.438%"}, {"smiles": "CCC1(C2=NCCN2)Cc2ccccc2O1", "note": "(stereo not given)", "activity, positive = inhibition (GFP gain)": "0.0765%"}, {"smiles": "CC(O)(CS(=O)(=O)c1ccc(F)cc1)C(=O)Nc1ccc(C#N)c(C(F)(F)F)c1", "note": "(stereo not given)", "activity, positive = inhibition (GFP gain)": "-0.438%"}, {"smiles": "CC(=O)[C@H]1CC[C@H]2[C@@H]3CC[C@H]4C[C@](C)(O)CC[C@]4(C)[C@H]3CC[C@]12C", "activity, positive = inhibition (GFP gain)": "-0.438%"}, {"smiles": "Nc1ccncc1", "activity, positive = inhibition (GFP gain)": "-0.438%"}, {"smiles": "COc1ccccc1N1CCNCC1", "activity, positive = inhibition (GFP gain)": "0.0209%"}, {"smiles": "N#CC(C#N)=Cc1ccc(O)c(O)c1", "activity, positive = inhibition (GFP gain)": "0.647%"}, {"smiles": "CCCN1CCC[C@@H]2Cc3nc(N)ncc3C[C@H]21", "activity, positive = inhibition (GFP gain)": "0.559%"}, {"smiles": "NCC(O)c1ccc(O)cc1", "note": "(stereo not given)", "activity, positive = inhibition (GFP gain)": "0.0951%"}, {"smiles": "Cc1ccc(S(=O)(=O)N[C@@H](CCCCN)C(=O)CCl)cc1", "activity, positive = inhibition (GFP gain)": "-0.438%"}, {"smiles": "Cn1c(CCCC(=O)O)nc2cc(N(CCCl)CCCl)ccc21", "activity, positive = inhibition (GFP gain)": "0.652% [at 57.5 µM, yeast expressing mammalian AC9 and human GNAS]"}, {"smiles": "CC[C@@H](CO)NC(=O)[C@@H]1C=C2c3cccc4[nH]cc(c34)C[C@H]2N(C)C1", "activity, positive = inhibition (GFP gain)": "-0.438%"}, {"smiles": "NCC(CC(=O)O)c1ccc(Cl)cc1", "note": "(stereo not given)", "activity, positive = inhibition (GFP gain)": "0.796%"}, {"smiles": "CCCN1CCC[C@@H]2Cc3[nH]ncc3C[C@H]21", "outcome": "inactive"}, {"smiles": "CC[C@@H](CO)NC(=O)[C@@H]1C=C2c3cccc4c3c(cn4C)C[C@H]2N(C)C1", "activity, positive = inhibition (GFP gain)": "-0.438%"}, {"smiles": "O=C1NCN(c2ccccc2)C12CCN(CC1COc3ccccc3O1)CC2", "note": "(stereo not given)", "activity, positive = inhibition (GFP gain)": "0.0951%"}, {"smiles": "Cc1cccc(C)c1NC(=O)CN1CCCC1=O", "activity, positive = inhibition (GFP gain)": "-0.438%"}, {"smiles": "NCC1(CC(=O)O)CCCCC1", "activity, positive = inhibition (GFP gain)": "-0.438%"}, {"smiles": "CC(CCc1ccccc1)NC(C)C(O)c1ccc(O)cc1", "note": "(stereo not given)", "activity, positive = inhibition (GFP gain)": "-0.438%"}, {"smiles": "Cc1cccc(C)c1NC1=NCCCS1", "activity, positive = inhibition (GFP gain)": "-0.438%"}, {"smiles": "COc1ccc(C(CN(C)C)C2(O)CCCCC2)cc1", "note": "(stereo not given)", "activity, positive = inhibition (GFP gain)": "-0.438%"}, {"smiles": "CC(=O)[C@H]1CC[C@H]2[C@@H]3CC[C@H]4C[C@H](O)CC[C@]4(C)[C@H]3C(=O)C[C@]12C", "activity, positive = inhibition (GFP gain)": "0.842%"}, {"smiles": "CN1C[C@H](CNC(=O)OCc2ccccc2)C[C@@H]2c3cccc4c3c(cn4C)C[C@H]21", "activity, positive = inhibition (GFP gain)": "-0.438%"}, {"smiles": "NN=C(N)N", "outcome": "inactive"}, {"smiles": "Cc1ncc(CNC(=O)N(CCCl)N=O)c(N)n1", "activity, positive = inhibition (GFP gain)": "0.211%"}, {"smiles": "CC(C)=CCOc1c2occc2cc2ccc(=O)oc12", "activity, positive = inhibition (GFP gain)": "-0.438%"}, {"smiles": "CNCC(O)c1ccc(O)cc1", "note": "(stereo not given)", "activity, positive = inhibition (GFP gain)": "-0.0905%"}]}]}
